# Screens from PubChem.
# APE1 inh = inhibitors of human APE1 endonuclease. P27695. recombinant APE1, TAMRA/BHQ-2 abasic DNA cleavage fluorescence. Potency, µM (doses to about 65.8 µM), without a hit: at the top dose activity change, negative = inhibition, actives largely listed as inhibitors. hit rate 0.35% among 350,000. AID 2517;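 also: plate controls were vehicle for no effect and reference inhibitor for full effect; nearly all actives have a fitted effect of over 55% in size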
#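 0.75 nM APE1 + cpd, 15 min RT; start w/ 50 nM TAMRA/BHQ-2 THF-abasic dsDNA; kinetic fluor 525/598 nm ×3 reads @60 s; Δ(read3−read1); normalized to DMSO and NSC13755 control wells.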
# L3MBTL1 block = L3MBTL1 (human) inhibition; Q9Y468; AlphaScreen L3MBTL1–H3K9me1 peptide binding; Potency, µM (titrated, usually from 57.1 µM), without a hit: top-dose activity, negative = inhibition, actives largely listed as inhibitors; hit rate 0.66% among 230,000; also: nearly all actives have a fitted effect of over 60% in size
#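 AlphaScreen assay: L3MBTL1 (50 nM final) was preincubated 30 min at room temperature with biotinylated H3(1-15)K9me1 peptide (75 nM final), then 30 min with library compounds; streptavidin donor and nickel chelate acceptor beads (10 ug/mL final) added, 30 min dark.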
# BLM inh = inhibitors of human Bloom syndrome helicase BLM; P54132; recombinant BLM DNA unwinding, fluorescence dequenching; hit rate 0.2% among 350,000; AID 2528; Potency, µM (top dose mostly 56.1 µM), for inactives: at the top dose activity change, negative = inhibition, most hits filed as inhibitors;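 also: plate controls were vehicle for no effect and no enzyme for full effect; nearly all actives have a fitted effect of over 35% in size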
# RECQ1 helicase = inhibitors of human RECQ1 DNA helicase; P46063; RECQ1 DNA unwinding, red fluorescence kinetic read; Potency, µM (highest dose often 57.3 µM), for inactives: top-dose activity, negative = inhibition, most hits filed as inhibitors; hit rate 0.54% among 240,000;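 also: plate controls were vehicle for no effect and no enzyme for full effect; nearly all actives have a fitted effect of over 30% in size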
# Target sequence (P46063 whole entry, looked up): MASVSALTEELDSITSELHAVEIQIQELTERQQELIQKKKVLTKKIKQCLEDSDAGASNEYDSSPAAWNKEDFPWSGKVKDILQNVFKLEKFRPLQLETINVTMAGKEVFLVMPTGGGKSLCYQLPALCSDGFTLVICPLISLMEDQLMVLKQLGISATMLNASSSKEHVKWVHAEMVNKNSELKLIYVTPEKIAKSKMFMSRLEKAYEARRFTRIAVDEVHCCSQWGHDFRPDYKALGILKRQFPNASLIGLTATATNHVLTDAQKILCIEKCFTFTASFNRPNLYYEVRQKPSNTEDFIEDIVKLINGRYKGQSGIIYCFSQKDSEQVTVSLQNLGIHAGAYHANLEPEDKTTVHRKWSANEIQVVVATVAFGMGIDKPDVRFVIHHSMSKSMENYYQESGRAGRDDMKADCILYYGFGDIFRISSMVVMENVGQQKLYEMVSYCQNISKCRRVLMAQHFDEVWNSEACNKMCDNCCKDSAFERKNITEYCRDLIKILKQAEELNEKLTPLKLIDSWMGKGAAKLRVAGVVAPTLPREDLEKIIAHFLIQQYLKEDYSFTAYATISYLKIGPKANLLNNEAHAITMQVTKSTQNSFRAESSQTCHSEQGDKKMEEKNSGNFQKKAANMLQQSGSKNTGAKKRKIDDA
#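 50 nM RECQ1T1 preincubated 15 min with compound in Tris pH 8.0 buffer with MgCl2, DTT, Tween-20 and 2.5 ug/ml poly(dI-dC); started with 200 nM TAMRA/BHQ-2 forked duplex and 2 mM ATP. Unwinding read as fluorescence (525/598 nm), two reads 2 h apart.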
# KDM4E inh = JMJD2E (human) inhibition | B2RXH2 | hit rate 1.6% among 230,000 | Potency, µM (titrated, usually from 57.1 µM), for the others: at the highest dose activity change, negative = inhibition, usual class: inhibitors | JMJD2E catalytic domain, FDH-coupled NADH fluorescence (FDH is formaldehyde dehydrogenase);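 also: 0% = wells with enzyme and -100% = buffer wells without enzyme; nearly all actives have a fitted effect of over 50% in size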
# TDP1 block = inhibitors of human tyrosyl-DNA phosphodiesterase TDP1 | hit rate 0.28% among 350,000 | recombinant TDP1, AlphaScreen DNA substrate cleavage | Potency, µM (series often up to 130 µM), inactives show at the top dose activity change, negative = inhibition, actives largely listed as inhibitors; also: nearly all actives have a fitted effect of over 40% in size
#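 Recombinant E. coli-expressed Tdp1 (1 nM) preincubated with compound 15 min at RT, then 5'-biotin/3'-phosphotyrosine-FITC DNA substrate (15 nM) added for 5 min. AlphaScreen beads (10 ug/ml) added, 10 min RT; tyrosine-FITC cleavage read as signal loss.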
# The depositor's hits bear a star; i = inactive; ? = inconclusive; · = no result given; ! = not confirmed by another sample; [ ] = another dose, or the depositor's remark. The entries come from a sample that favours hits as a whole. Unless noted, calls follow the shape of the dose curve; as a rule, active = well fitted curve in the direction sought with a large enough effect; inconclusive = small, poorly fitted or top-dose-only effect, or another doubt; inactive = no such curve, though single readings can be large; an effect the other way counts as inactive or inconclusive. Unless noted, % is scaled to controls: 0 for no effect and ±100 for the full control effect; potency is read from the fitted curve at half-maximal effect.
SMILES,APE1 inh,L3MBTL1 block,BLM inh,RECQ1 helicase,KDM4E inh,TDP1 block
CC(C)(C)CNc1nc(C#N)nc(Nc2ccccc2)n1,-5%,·,-9%,i,·,7%
Cc1ccc(NC(=O)c2ccc3c(c2)CCC(=O)N3)cc1C,·,·,·,·,·,-11%
CC1=C/C(=C(\c2cc(C)c(O)c(Br)c2)c2ccccc2S(=O)(=O)O)C=C(Br)C1=O,-41%,22µM*,?,·,·,15%
Clc1ccccc1COc1ccc(/C=N/n2cnnc2)cc1,18%,6%,-14%,-11%,4%,79µM*
CNC(=O)NC(=O)COC(=O)c1ccc(-n2c(C)ccc2C)cc1,14%,?,2%,-1%,13µM*,·
CCN(CC)CCC(c1ccc(N(C)C)cc1)c1c(OC)cc(OC)c2c1OC(=O)CC2c1ccc(OC)cc1 (centres undefined),-2%,·,-5%,i,·,24%
O=C1OC2(c3cc(I)c(O)c(I)c3Oc3c2cc(I)c(O)c3I)c2c(Cl)c(Cl)c(Cl)c(Cl)c21,13µM*,·,13µM*,10µM*,·,29%
COc1ccc(C2Nc3ccccc3C(=O)N2Cc2cccc(-c3ccccc3)c2)cc1COc1ccc(NC(C)=O)cc1 (centres undefined),·,·,·,·,·,1%
Cc1cc(C)c(S(=O)(=O)/N=C2/C=C(SCC(=O)O)C(=O)c3ccccc32)cc1C,?,·,32µM*,?,?,10%
O=S(=O)(c1ccc2ccccc2c1)N1CCOCC1,30%,·,0%,·,·,0%
CCOC(=O)c1cc(-c2ccc(/C=C3/C(=O)NC(=O)C(C#N)=C3C)o2)ccc1Cl,?,?,-21%,?,?,-8%
Cc1cnc(CNc2ncnc3ccc(-c4ccc(C(=O)N(C)C)cc4)cc23)cn1,1%,·,-13%,3%,·,·
COc1cccc(NC(=O)CC2SC(=Nc3ccccc3)NC2=O)c1 (centres undefined),-3%,·,-3%,-7%,3%,4%
O=C(N/N=C/c1c(O)ccc2ccccc12)c1ccc[n+](CCO)c1,-6%,35µM*,-1%,-8%,32µM*,8%
COc1cccc(OC)c1C(=O)Nc1ccccc1N1CCCCC1,14%,-1%,-7%,·,·,·
N#Cc1nc(Nc2cc(F)cc(F)c2)c2ncn(C3CCCC3)c2n1,·,·,·,·,·,0%
O=C(Nc1cccc(NC(=O)c2cccs2)c1)c1ccc(Br)o1,-3%,·,-5%,·,·,·
Cc1c(C(=O)O)c(O)cc2c1C(=O)c1c(O)c([C@@H]3O[C@H](CO)[C@@H](O)[C@H](O)[C@H]3O)c(O)c(O)c1C2=O,14µM*!,10µM*,·,·,·,3%
O=C(Nc1ccc2nc(SCC(=O)N3CCCC3)sc2c1)c1ccccc1F,·,·,-2%,·,·,6%
COc1cccc(CNCCO)c1OCc1ccc(Cl)cc1,7%,·,1%,-9%,3%,4%
CCCN1CNc2c(c(=O)[nH]c(=S)n2CCc2cccc(OC)c2)C1,·,·,·,·,·,1%
COc1cc(C2CC(=O)N3CN(c4ccccc4C)CSC3=C2C#N)cc(OC)c1OC (centres undefined),16%,-11%,-11%,-4%,11µM*,0%
CCOc1ccc(N2CSC3=C(C#N)C(c4ccco4)CC(=O)N3C2)cc1 (centres undefined),32µM*,·,?,?,?,·
COc1cc([N+](=O)[O-])cc(/C=N/NC(=O)Cn2nc(C)cc2C)c1O,2%,?,0%,2%,7.1µM*,·
COc1ccc(C2Nc3ccccc3C(=O)N2Cc2cccc(C(F)(F)F)c2)cc1COc1ccc(NC(C)=O)cc1 (centres undefined),·,·,·,·,·,2%
SMILES,APE1 inh,L3MBTL1 block,BLM inh,RECQ1 helicase,KDM4E inh,TDP1 block
O=S(=O)(Nc1cccc2cccnc12)c1cccs1,·,·,·,·,·,1%
CN1C(=O)/C(=C/c2ccc(OCc3ccc(F)cc3)cc2)N(C)C1=S,9%,1%,-3%,·,·,0%
O=C(Nc1nc(-c2ccco2)c(-c2ccco2)s1)C1CCC1,?,?,-23%,-21%,?,8%
COc1ccc(C(=O)N(Cc2ccco2)Cc2ccco2)c(O)c1,·,·,·,·,·,-7%
CCCc1ccc(/C=C2\C(=O)c3ccccc3C(O)=C2C(=O)OCC)cc1,-2%,-18%,-12%,i,18µM*,8%
Nc1ccccc1NC1CCCCC1,-2%,·,-11%,-5%,14µM*,5%
CCOc1ccc2noc3c2c1C(=O)c1ccccc1-3,-4%,-12%,-6%,i,?,5%
CCCCC[C@H](O)/C=C/C=C\C/C=C\C=C\[C@@H](O)CCCC(=O)O,0%,·,-3%,-8%,-3%,4%
CCn1c(/C=C/c2ccc(O)cc2)nc2ccccc2c1=O,27%,-6%,-8%,·,·,5%
CC(=O)OCC(NC(=O)C(CCCCNC(=O)OCc1ccccc1)NC(=O)OC(C)(C)C)C1OC(n2cc(F)c(=O)[nH]c2=O)C(OC(C)=O)C1OC(C)=O (centres undefined),0%,·,2%,11%,·,9%
Cc1onc(-c2ccccc2)c1C(=O)NC(=S)NNC(=O)c1cc(-c2ccc(F)cc2)n[nH]1,-9%,·,-6%,-5%,13µM*,-12%
COc1ccc(-c2nn(-c3ccccc3)cc2/C=N/NC(=O)c2ccc(Br)o2)cc1,-1%,35µM*,-6%,?,?,3%
O=C(O)C1Nc2c(Cl)cc(Cl)cc2C2C=CCC12 (centres undefined),13µM*,3.5µM*,?,·,·,·
COc1cc([N+](=O)[O-])cc(/C=N/NC(=O)c2cc(C)nc3ccccc23)c1O,-5%,?,-5%,-12%,25µM*,11%
C/C(=N\NC(=O)CN(c1ccccc1)S(C)(=O)=O)c1ccccc1O,14%,4%,-2%,-9%,18µM*,4%
O=S1(=O)N=C(Oc2ccc(Cl)cc2)c2ccccc21,·,·,·,·,·,-2%
O=c1[nH]c2ccccc2nc1/C=C/c1ccc(O)cc1,4%,10%,-8%,i,16µM*,?
O=c1cc(-c2ccccc2O)oc2cc(O)cc(O)c12,-3%,·,3%,i,-21%,7%
O=C(Nc1ccccc1NC(=O)NC1CCCCC1)NC1CCCCC1,13%,4%,0%,-11%,6%,8%
CN(C)CCCNC(=O)c1ccc(-c2cc(O)c3ncccc3c2)cc1,-27%,20µM*,·,·,·,0%
CCCOc1ccc(NC(=O)CC2C(=O)N(c3ccc(Cl)cc3)C(=O)N2CCc2ccncc2)cc1 (centres undefined),·,·,-8%,·,·,8%
O=C1CCC([N+](=O)[O-])C(c2ccc(Br)cc2)N1 (centres undefined),14%,8%,2%,-10%,11%,2%
COc1ccccc1NC(=O)c1c([N+](=O)[O-])cnn1C,11%,0%,-3%,·,·,1.4µM*
